Reference: the supplement of paper PMC7801607

Tests used:
CHO = experiment: % viability of CHO cells (MTT); higher = less toxic; conditions: 48 h
Summary of the method: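 CHO cells were plated at 10^6 cells/well in 200 µL and allowed to attach overnight. Fresh medium with compound at 2 or 20 µM then replaced the old medium for 48 h. Percent viability, relative to untreated cells, came from a colorimetric tetrazolium (MTT) readout.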

HepG2-A16-CD81 = experiment: % inhibition of HepG2 viability (CellTiter-Glo); higher = more toxic; conditions: 5 µM
[1] = tested on: Plasmodium falciparum NF54 stage IV/V gametocytes; experiment: % inhibition of gametocyte viability (PrestoBlue); higher = more inhibition; conditions: 48 h
Summary of the method: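 In a single run, percent inhibition of gametocyte viability was calculated relative to vehicle and kill controls. The wells held 100 µL of Stage IV/V NF54 gametocytes at 2% gametocytaemia and 5% haematocrit, with compound at 1 or 5 µM. Plates stood at 37 °C in hypoxic conditions for 48 h. After that, 10 µL PrestoBlue was added for 2 h, and 70 µL of supernatant was transferred for fluorescence reading at 612 nm.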

[2] = tested on: Plasmodium falciparum NF54 asexual blood stage; experiment: % inhibition of asexual blood stage proliferation (pLDH); higher = more inhibition; conditions: 72 h
Summary of the method: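 Percent inhibition of asexual proliferation, normalised to controls, was determined in a screen repeated on two separate occasions. Plasmodium falciparum NF54 ring-stage cultures (1% haematocrit, 2% parasitaemia) received compound at 2 or 20 µM and were incubated for 72 h at 37 °C under 4% CO2, 3% O2 and 93% N2. A colorimetric parasite lactate dehydrogenase readout at 620 nm gave survival.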

[3] = tested on: Plasmodium falciparum NF54 stage IV/V gametocytes; experiment: % inhibition of gametocyte viability (ATP bioluminescence); higher = more inhibition; conditions: 24 h
Summary of the method: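 Enriched stage IV/V NF54 gametocytes were exposed to compound at 1 or 5 µM for 24 h at 37 °C in 96-well plates. Percent inhibition of gametocyte viability was derived from a bioluminescent ATP readout, normalised to controls within a single run.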

[4] = tested on: Plasmodium falciparum NF54 stage IV/V gametocytes; experiment: % inhibition of gametocyte viability (luciferase reporter); higher = more inhibition; conditions: 48 h
Summary of the method: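 Stage IV/V gametocytes of the NF54-Pfs16-GFP-Luc line (2% gametocytaemia, 2% haematocrit) were exposed to compound at 1 or 5 µM. Incubation was 48 h at 37 °C, stationary and hypoxic. Luminescence was read on 30 µL lysate plus 30 µL Promega luciferin substrate on a GloMax-Multi+ reader with 10 s integration. Percent inhibition was normalised to DMSO and kill controls from a single run.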

[5] = tested on: Plasmodium berghei ANKA liver stage in HepG2-A16-CD81; experiment: % inhibition of liver stage parasite viability (luciferase); higher = more inhibition; conditions: 5 µM; 48 h
Protocol: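 Single-concentration screen of the MMV Pandemic Response Box. P. falciparum NF54 asexual blood stages: pLDH assay, 72 h at 37 °C, 2 and 20 µM, n=2. Stage IV/V gametocytes (NF54): luciferase reporter (NF54-Pfs16-GFP-Luc, 48 h), ATP bioluminescence (24 h) and PrestoBlue (48 h) at 1 and 5 µM, n=1. P. berghei liver stage (luciferase in HepG2-A16-CD81, 48 h post infection) at 5 µM, n=4. All normalised to DMSO and kill controls as % inhibition.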
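Throughout, for % inhibition of HepG2 viability (CellTiter-Glo): HepG2-A16-CD81 hepatoma cells plated as in the liver-stage assay but without sporozoites, with DMSO wells as negative and 25 µM puromycin as positive control.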

Structure (SMILES)	% viability of CHO cells (CHO; 2 µM)	% viability of CHO cells (CHO; 20 µM)	% inhibition of HepG2 viability (HepG2-A16-CD81)	% inhibition of gametocyte viability ([1]; 1 µM)	% inhibition of gametocyte viability ([1]; 5 µM)	% inhibition of asexual blood stage proliferation ([2]; 2 µM)	% inhibition of asexual blood stage proliferation ([2]; 20 µM)	% inhibition of gametocyte viability ([3]; 1 µM)	% inhibition of gametocyte viability ([3]; 5 µM)	% inhibition of gametocyte viability ([4]; 1 µM)	% inhibition of gametocyte viability ([4]; 5 µM)	% inhibition of liver stage parasite viability [5]
O=C(O)c1ccc(-n2nc(-c3ccccc3O)nc2-c2ccccc2O)cc1	85.7%	106%	3.21%	8.04%	< 0%	-5.88%	-5.43%	< 0%	< 0%	< 0%	< 0%	
C[C@H](NC(=O)C(=O)Nc1ccccc1C(C)(C)C)C(=O)N[C@@H](CC(=O)O)C(=O)COc1c(F)c(F)cc(F)c1F	113%	63.6%	0.382%	< 0%	< 0%	31.7%	46.9%	< 0%	< 0%	1.5%	2.48%	
Clc1cc2nc(C3CCNCC3)n(Cc3ccc(CNCCc4cnc[nH]4)cc3)c2cc1Cl	88.7%	96.1%	2.02%	< 0%	1.67%	27.7%	98%	< 0%	0.428%	< 0%	< 0%	
CC(Oc1ccc(Cl)cc1Cl)C(=O)NCc1ccc2c(c1)OCO2 (configuration not stated)				< 0%	35.3%	-4.14%	-3.59%	< 0%	< 0%	< 0%	< 0%	7.01%
CCC(C)NCC(O)Cn1c2ccc(Cl)cc2c2cc(Cl)ccc21 (configuration not stated)	112%	1.87%	1.41%	33.3%	87.6%	68.7%	81.8%	6.9%	68.2%	< 0%	91%	
O=[N+]([O-])c1cn2c(n1)OC[C@@H](OCc1ccc(OC(F)(F)F)cc1)C2	92.7%	84.4%	10.7%	< 0%	< 0%	0.354%	10.1%	< 0%	< 0%	< 0%	3.32%	
CCc1nc(N)nc(N)c1C#CC(C)c1cc(OC)cc(-c2ccncc2)c1 (configuration not stated)	89.5%	52.5%	20.8%	< 0%	9.41%	51.1%	94%	< 0%	< 0%	< 0%	< 0%	
C=C[C@]1(C)C[C@@H](OC(=O)CS[C@@H]2C[C@H]3CC[C@@H](C2)N3C)[C@]2(C)[C@H](C)CC[C@]3(CCC(=O)[C@H]32)[C@@H](C)[C@@H]1O	77.8%	48.9%	7.56%	< 0%	2.51%	68.8%	104%	1.57%	7.83%	< 0%	< 0%	
O=C(NCc1cccc2ccccc12)c1cccs1	101%	134%	7.63%	13.5%	24.3%	-14.2%	-4.95%	< 0%	< 0%	< 0%	< 0%	
C=C(C)n1c(=O)n(Cc2ccccc2C)c2ccccc21	110%	56.8%	3.81%	4.81%	0.864%	16.6%	48.2%	< 0%	< 0%	< 0%	< 0%	
Nc1ccc(-c2nc3cc(C(F)(F)F)ccc3n2C23CC4CC(CC(C4)C2)C3)cc1	97.3%	130%	-7.13%	22.2%	19.2%	10.3%	67.9%	< 0%	< 0%	< 0%	< 0%	
CC(C)(C)c1ccc(C(=O)NC(=O)N2CCCc3ccccc32)cc1	94.6%	101%	-0.159%	< 0%	< 0%	-6.14%	-5.88%	< 0%	< 0%	< 0%	< 0%	
O=C(CP(=O)(O)O)NCCc1cccc(Oc2ccccc2)c1	108%	84.2%	0.91%	16.8%	19.8%	30.7%	29.5%	2.33%	< 0%	< 0%	< 0%	
O=C(Nc1ccc(Cl)c(C(F)(F)F)c1)C(CCCl)C(=O)Nc1ccc(Cl)c(C(F)(F)F)c1	84%	93.6%	5.66%	< 0%	< 0%	19.9%	27.7%	< 0%	< 0%	< 0%	< 0%	
CCc1cc(CCC(=O)Nc2ccccc2O)c(=O)[nH]c1C	90.7%	106%	0.672%	5.05%	16.3%	-8.67%	47.7%	< 0%	< 0%	< 0%	< 0%	
O=C(NCc1ccccc1Cl)c1cnc2ccccc2n1	106%	124%	5.29%	< 0%	< 0%	6.58%	48.8%	< 0%	< 0%	< 0%	< 0%	
CC1(C)[C@H](C(=O)O)N2C(=O)C[C@H]2S1(=O)=O				< 0%	< 0%	11.2%	34.3%	< 0%	< 0%	< 0%	< 0%	20.3%
Nc1nc(NC2Cc3ccc(F)cc3C2)nc(N2CCCCC2)n1 (configuration not stated)	96%	79.3%	2.58%	28.3%	55.5%	26.7%	91%	5.3%	< 0%	< 0%	7.28%	
CC[C@H](CO)Nc1nc(NCc2ccccc2)c2ncn(C(C)C)c2n1	157%	60.7%	10.6%	< 0%	< 0%	-11.2%	88%	1.02%	< 0%	6.71%	< 0%	
O=c1nc(N2CCN(CC3CCCCC3)CC2)sc2c([N+](=O)[O-])cc(C(F)(F)F)cc12	95.8%	112%	7.83%	< 0%	4.32%	37%	107%	< 0%	< 0%	8.82%	< 0%	
OC(Cn1cncn1)(Cn1cncn1)c1ccc(F)cc1F	76.1%	-3.55%	-1.31%	< 0%	< 0%	-1.25%	-5.32%	< 0%	< 0%	< 0%	< 0%	
